A selection: hits, their analogues and other compounds. The true share with any hit is near 1.3%.
Candida biofilm: clotrimazole potentiators killing Candida biofilms, primary screen, with clotrimazole, Alamar Blue | C. albicans biofilm + clotrimazole | inhibition, % at 6 µM | 0.14% of 85,000 active | AID 834, 2007;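 active = inhibition above 20%; inactive = inhibition below 20%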;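 note: preformed 24 hr biofilms exposed to compound for 48 hr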
S1P2 antag: human S1P2 receptor antagonists, primary screen, cell-based. inhibition, % at 5 µM. 0.21% of 97,000 active. cell-based S1P2 antagonist assay, inhibition at 5 uM; in the data active = inhibition above about 45%;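 note: CRE beta-lactamase reporter cells expressing human S1P2 stimulated with S1P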
S1P2 ag: S1P2 receptor agonists, primary screen, cell-based; Sphingosine 1-phosphate receptor 2 (Homo sapiens), O95136; S1P2-expressing cell line, agonist reporter read-out; activation, % at 4.5 µM; 0.46% of 97,000 active; in the data active = activation above about 16%
GALR2 blocker: GALR2 antagonists in receptor-expressing cells, primary screen | Galanin receptor type 2 (Homo sapiens), O43603 | antagonist mode | inhibition, % at 4 µM | 0.39% of 140,000 active; in the data active = inhibition above about 27%;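 note: cells stimulated with galanin 1-16 at roughly its EC80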
Smad3 FoxH1 inh: Smad3/FoxH1 peptide binding inhibitors, primary screen, biochemical, TR-FRET; Mothers against decapentaplegic homolog 3 (Homo sapiens), P84022; TR-FRET Smad3/Dy647-FoxH1 peptide binding, europium anti-His; inhibition, % at 25 µM; 0.29% of 88,000 active;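 active = compounds that reduce the energy-transfer binding signal between the protein and its labelled peptide by more than half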
Target sequence (P84022 whole entry, looked up): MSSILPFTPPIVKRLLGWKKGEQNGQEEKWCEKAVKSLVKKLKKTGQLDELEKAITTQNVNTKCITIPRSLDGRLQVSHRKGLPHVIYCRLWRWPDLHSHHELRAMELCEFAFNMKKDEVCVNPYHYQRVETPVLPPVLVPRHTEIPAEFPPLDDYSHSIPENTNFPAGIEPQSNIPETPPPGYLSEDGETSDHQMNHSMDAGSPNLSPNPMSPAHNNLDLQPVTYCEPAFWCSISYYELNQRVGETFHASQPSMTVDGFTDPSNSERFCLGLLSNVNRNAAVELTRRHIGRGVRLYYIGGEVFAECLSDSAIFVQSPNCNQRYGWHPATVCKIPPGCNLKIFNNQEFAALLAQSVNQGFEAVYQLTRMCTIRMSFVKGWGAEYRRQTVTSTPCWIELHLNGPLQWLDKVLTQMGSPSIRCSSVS
GALR2 agonist: GALR2 receptor agonists, primary screen, cell-based | GALR2-expressing cells, agonist activation read-out | activation, % (concentration not given with the values) | 0.48% of 140,000 active; in the data active = activation above about 5%, passing the limit was not always enough
Large screens that a line does not name were inactive.

Cc1cc(Cc2cc(C)c(N)cc2N)c(N)cc1N	Smad3 FoxH1 inh 102 (no result: Candida biofilm, S1P2 antag, S1P2 ag, GALR2 blocker, GALR2 agonist)
CC[C@H]1CC[C@H]2[C@H]3CC=C4C[C@H](OC(C)=O)[C@@H](N)C[C@@]4(C)[C@@H]3CC[C@]12C	none (no result: Candida biofilm, S1P2 antag, S1P2 ag, GALR2 blocker, GALR2 agonist)
CC(C)CN(C(=O)CSc1nncs1)c1c(N)n(CC(C)C)c(=O)[nH]c1=O	none
Cn1ncc(Cl)c(Oc2ccc(C(C)(C)C)cc2)c1=O	none (no result: Candida biofilm, S1P2 antag, S1P2 ag, Smad3 FoxH1 inh)
O=C1OCCN1C(=O)[C@H]1[C@H](c2ccc(F)cc2)C(c2ccc(F)cc2)=NN1c1ccccc1	none (no result: Candida biofilm, S1P2 antag, S1P2 ag, Smad3 FoxH1 inh)
CCCCCCCCC[n+]1cccc2c3ccccc3ccc21	S1P2 antag 48 (no result: Candida biofilm, Smad3 FoxH1 inh)
Cn1cc(S(=O)(=O)CC(=O)Nc2ccc3c(c2)OCCO3)c2ccccc21	Candida biofilm 23
CC(SC1CCCC1)C(=O)NC(C)(C#N)C(C)C (configuration not stated)	none
CCCCC1=C([O-])C2N=CC=CC2=[N+](c2ccccn2)C1=O (configuration not stated)	none (no result: Candida biofilm, S1P2 antag, S1P2 ag, Smad3 FoxH1 inh)
CO[C@@H]1/C=C\O[C@@]2(C)Oc3c(C)c(O)c4c(c3C2=O)C(=N[C@H]2CC[C@H](O)O[C@@H]2C)C=C(NC(=O)/C(C)=C\C(=O)[C@@H]2C[C@H]2[C@@H](O)[C@H](C)[C@@H](O)[C@H](C)[C@H](OC(C)=O)[C@@H]1C)C4=O	none (no result: Candida biofilm, S1P2 antag, S1P2 ag, GALR2 blocker, GALR2 agonist)
CCOC(=O)C1=C(O)/C(=C\c2ccc(CNC(=O)C(=O)Nc3ccc(C)c(C)c3)o2)N=C1C	Candida biofilm 69
CCN(C(=O)c1ccc(C(C)(C)C)cc1)c1nnc(Cn2nnc3ccccc32)s1	S1P2 antag 87
CCCS(=O)(=O)c1nnnn1-c1cccc(OC)c1	GALR2 blocker 84 (no result: S1P2 antag, S1P2 ag)
Cc1ccc(-n2c(=O)c(C#N)cc3c(=O)n4ccccc4nc32)cc1	GALR2 agonist 8.7 (no result: S1P2 antag, S1P2 ag)
COc1ccc(OC)c(-c2nnc(NC(=O)C(C)Sc3nncn3C)s2)c1 (configuration not stated)	Candida biofilm 23
O=C1OC(c2cccc([N+](=O)[O-])c2)C2(CCCC2)C(=O)C12CCCCC2 (configuration not stated)	none (no result: Candida biofilm, S1P2 antag, S1P2 ag, Smad3 FoxH1 inh)
Cc1cc(NC(=O)COC(=O)c2oc3c(ccc4ccccc43)c2C)no1	GALR2 agonist 5.1 (no result: Candida biofilm, S1P2 antag, S1P2 ag, Smad3 FoxH1 inh)
COc1ccc2c(c1)c1c(C)c3cnccc3c(C)c1n2CCCN	Smad3 FoxH1 inh 87 (no result: Candida biofilm, S1P2 antag, S1P2 ag, GALR2 blocker, GALR2 agonist)
COC(=O)C1C(O)=C(C=NCC(C)N=CC2=C(O)C(C(=O)OC)C(C)(C)CC2=O)C(=O)CC1(C)C (configuration not stated)	none
CCc1cc(=O)oc2c(CN3CCCC3)c(O)c(Cl)cc12	none
COC(=O)C(Cc1ccccc1)NC(=O)CSc1nc(C)cc(=O)[nH]1 (configuration not stated)	none
CC(C)CC(COCc1ccc(F)cc1)N1CCN(C(=O)c2cccc(C(F)(F)F)c2)CCC1=O (configuration not stated)	none (no result: Candida biofilm, S1P2 antag, S1P2 ag, Smad3 FoxH1 inh)
Cc1nnc(SCC(=O)NCc2ccccc2)[nH]c1=O	Smad3 FoxH1 inh 63
Cc1[nH]c2ccccc2c1C(=O)CN1CCCCC1C (configuration not stated)	none
Cc1ccc(N2C(=O)CS/C2=C(\C(Cl)=C(Cl)Cl)[N+](=O)[O-])cc1	Smad3 FoxH1 inh 52
Cc1cc(=O)[nH]c(SCC(=O)NCCc2ccccc2)n1	Smad3 FoxH1 inh 96
Cc1cccc(-n2c(=O)c(C#N)cc3c(=O)n4ccccc4nc32)c1	S1P2 ag 39, GALR2 agonist 24
C=CCn1c(NC(=O)c2ccccc2)c(C#N)c2nc3ccccc3nc21	Smad3 FoxH1 inh 67 (no result: S1P2 antag, S1P2 ag, GALR2 blocker, GALR2 agonist)
CC1(C)[C@H]2CC[C@]1(C)[C@H](OC(=O)CSC#N)C2	none (no result: Candida biofilm, S1P2 antag, S1P2 ag, GALR2 blocker, GALR2 agonist)
Cc1nnc(SCC(=O)NCCc2ccccc2)[nH]c1=O	none
CCOc1ccc2nnc(-c3ccc(Br)cc3)n2n1	none
CCn1c(=O)cc(OCC(=O)Nc2cccnc2)c2ccccc21	none
CCCn1c(C)cc(C(=O)COC(=O)c2cc(S(=O)(=O)NCC(C)C)c(Cl)cc2Cl)c1C	S1P2 ag 29
COc1ccc(CCCC(=O)Nc2ccc(F)cc2)cc1	none (no result: Candida biofilm, S1P2 antag, S1P2 ag, Smad3 FoxH1 inh)
CN(C)c1ccc(/C=N/n2ncc3ccccc32)cc1	GALR2 agonist 25 (no result: S1P2 antag, S1P2 ag)
COc1cc(C)c(S(=O)(=O)NCc2ccc3c(c2)OCO3)cc1C	Candida biofilm 27
COc1ccc(NS(=O)(=O)c2cccc(N3CC(O)=C(c4ccccc4)C3=N)c2)cc1	none (no result: Candida biofilm, S1P2 antag, S1P2 ag, Smad3 FoxH1 inh)
Cc1ccc(C)c(N2CCN(c3ccc(N4C(=O)COCC4=O)cc3[N+](=O)[O-])CC2)c1	none (no result: Candida biofilm, S1P2 antag, S1P2 ag, Smad3 FoxH1 inh)
CCCn1c(=N)c(C#N)cc2c(=O)n3ccccc3nc21	none (no result: Candida biofilm, S1P2 antag, S1P2 ag, Smad3 FoxH1 inh)
Cc1[nH]c2ccc(OCc3ccccc3)cc2c1CCN1C(=O)OC(C)(C)C1(C)O (configuration not stated)	none
COc1ccccc1C1C(C(C)=O)=C(C)N=c2s/c(=C\c3cc(OC)c(OC)c(OC)c3)c(=O)n21 (configuration not stated)	S1P2 ag 17
C=CCn1c(N)c(C(=O)Nc2cccc(C)c2)c2nc3ccccc3nc21	S1P2 ag 52, GALR2 agonist 14 (no result: Candida biofilm, Smad3 FoxH1 inh)
CCCCOc1ncnc2c1[nH]c1ccc(OCC)cc12	none
CS(=O)c1nc(-c2ccc(Br)cc2)cc(-c2ccccc2)c1C#N (configuration not stated)	GALR2 blocker 57, GALR2 agonist 6.2 (no result: S1P2 antag, S1P2 ag)
CS(=O)(=O)c1nc(-c2ccc(Br)cc2)cc(-c2ccccc2)c1C#N	S1P2 ag 19
O=C1OCCN1C(=O)[C@H]1[C@H](c2ccc(F)cc2)C(c2ccc(F)cc2)=NN1c1ccc(Br)cc1	GALR2 agonist 6.7 (no result: Candida biofilm, S1P2 antag, S1P2 ag, Smad3 FoxH1 inh)
Cc1cc(-n2c(=O)c(C#N)cc3c(=O)n4cccc(C)c4nc32)no1	GALR2 agonist 19 (no result: S1P2 antag, S1P2 ag)
